Hits are enriched below; roughly 2.6% of the tested compounds scored in any of these assays.
Cruzain noTriton: cruzain (T. cruzi) inhibition without detergent; P25779; purified cruzain, Z-FR-AMC fluorescence, no detergent; Potency, µM, actives largely listed as inhibitors; 200,000 tested, 2.3% active; AID 1476; note: nearly all actives have a fitted effect of over 40% in size
Target sequence (P25779 123-467 limits assumed): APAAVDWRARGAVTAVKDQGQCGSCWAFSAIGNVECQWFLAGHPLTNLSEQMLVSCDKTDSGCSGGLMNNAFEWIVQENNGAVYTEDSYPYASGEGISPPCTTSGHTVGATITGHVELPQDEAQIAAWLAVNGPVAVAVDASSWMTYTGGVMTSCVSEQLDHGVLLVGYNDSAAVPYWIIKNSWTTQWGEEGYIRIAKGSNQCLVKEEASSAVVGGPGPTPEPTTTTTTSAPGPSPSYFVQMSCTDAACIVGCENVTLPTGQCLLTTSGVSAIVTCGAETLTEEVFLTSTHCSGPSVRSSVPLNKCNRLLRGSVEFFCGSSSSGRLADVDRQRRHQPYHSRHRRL
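Purified cruzain at 1.5 nM, pre-incubated 15 min with compound at room temperature in 100 mM sodium acetate pH 5.5, 5 mM DTT, 0.00005% Triton X-100. Reaction started with 2 uM Z-FR-AMC; AMC fluorescence increase over 60 s gives rate.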
Cruzain Triton: blocks cruzain activity in presence of Triton detergent | P25779 | purified cruzain, Z-FR-AMC fluorescence, 0.01% Triton | Potency, µM, most hits filed as inhibitors | 200,000 tested, 0.43% active; note: nearly all actives have a fitted effect of over 40% in size
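Steps: dispense cruzain (1.5 nM final) in acetate buffer pH 5.5 with DTT and 0.01% Triton X-100; pin-transfer compounds; incubate 15 min RT; add Z-FR-AMC (2 uM final); read fluorescence every 30 s, using the 60 s intensity change.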
Numbers stand for hits; – = inactive; ? = inconclusive; · = no result given. Calls come from the whole dose curve; as a rule, active = well fitted curve in the direction sought with a large enough effect; inconclusive = small, poorly fitted or top-dose-only effect, or another doubt; inactive = no such curve, though single readings can be large; an effect the other way counts as inactive or inconclusive.

SMILES	Cruzain noTriton	Cruzain Triton
COC(=O)c1cc(-c2ccccc2)sc1NC(=O)CN1C(=O)c2ccccc2C1=O	25µM	–
CCOC(=O)c1c(C)c(C(=O)NCc2ccc(Cl)cc2)c(C)n1CC	–	–
COc1ccc2c(c1)C(=O)[C@@H](OC(=O)Nc1ccc(C)c(Br)c1)[C@H](c1ccc(OC)c(Br)c1)O2	25µM	–
O=C(NC(=S)Nc1ccccc1O)c1ccc(-c2ccc(Cl)cc2)o1	15.8µM	–
CCc1cccc(C)c1NC(=O)CSc1nc(C)cc(C)c1C(=O)Nc1ccccc1	–	–
Cc1ccc(S(=O)(=O)NC2c3cccc4cccc(c34)C2Sc2nc(C)cc(C)n2)cc1 (stereo not drawn)	25µM	–
Cc1ccc(-n2c3c(c(=O)[nH]c2=O)C(NC(=O)c2ccccc2C)(C(F)(F)F)C(=O)N3)cc1 (stereo not drawn)	–	–
COc1ccc(N(C)C(=O)c2nn(-c3ccc(C)cc3)c(=O)n(C)c2=O)c(OC)c1	–	–
O=C(CCc1ccccc1)Nc1ccc(N2CCCCC2)cc1	–	–
Cc1nc(N)sc1-c1csc(Nc2ccc(Cl)cn2)n1	15.8µM	28.2µM
COc1ccc(OC)c(Nc2nc(-c3sc(NC(=O)C(C)(C)C)nc3C)cs2)c1	–	–
CC(C)c1ccc2c(c1)NC(c1ccncc1)=NC(c1cccs1)=N2	–	–
CCOc1ccc(S(=O)(=O)N2CCN(c3ccc(C)cc3C)CC2)c2ccccc12	3.16µM	–
O=[N+]([O-])c1cc(/C=N\Nc2nccs2)ccc1O	32µM	18µM
Cc1ccc(C(C)C)c2oc(=O)cc(-c3ccc(-c4ccc(C(F)(F)F)cc4)cc3)c12	?	–
Cc1ccc(C(=O)Nc2nc(-c3nnn(-c4cccc(Cl)c4C)c3C)ns2)cc1C	?	–
COc1ccc(OC)c(NC(=O)Cn2cc(C(=O)c3ccc(Cl)cc3)c(=O)c3cc(OC)ccc32)c1	–	–
CCc1cc2c(cc3c(=O)n(CCCC(=O)NCc4cccc(Br)c4)ncn32)s1	–	–
CC(C)Sc1nc(SCC(=O)NCc2ccco2)c2c3c(sc2n1)COC(C)(C)C3	25.1µM	25.1µM
COc1ccc(OC)c(NC(=O)CC2SC(=Nc3ccccc3)N(CCc3ccccn3)C2=O)c1 (stereo not drawn)	?	–
Cc1ccc(NC(=O)Cc2coc3c(C)c(C)ccc23)c(C)c1	–	–
Cc1cccc(C(=O)Nc2nnc(S(=O)(=O)N3CCCc4ccccc43)s2)c1	–	–
O=C(O)C(S)[C@@H](S)C(=O)O (stereo partly drawn)	–	–
C[C@@H]1O[C@H](O[C@@H]2[C@@H](Oc3cc(O)c4c(c3)O[C@H](c3ccc(O)cc3)CC4=O)O[C@@H](CO)[C@@H](O)[C@H]2O)[C@@H](O)[C@H](O)[C@@H]1O	–	–
Cc1cc2nc([C@H](C)C(=O)c3ccc(Cl)cc3)c(=O)[nH]c2cc1C	–	–
SMILES	Cruzain noTriton	Cruzain Triton
CC(=O)NCCC(=O)Nc1nc(-c2cccs2)c(-c2cccs2)s1	?	–
CN1CCN(c2ncc3nc(-c4cccc(C#N)c4)c(=O)n(CCc4ccccc4)c3n2)CC1	?	–
CC(/C=N/NC(=O)c1cc(-c2ccc(Cl)cc2)nc2ccccc12)=C\c1ccco1	7.9µM	–
O=C(CSc1ccccc1)N1CCc2c([nH]c3ccccc23)C1c1ccc(Cl)cc1 (stereo not drawn)	12.6µM	–
COc1ccccc1Nc1nc(-c2sc(NC(=O)c3ccccc3)nc2C)cs1	?	–
Cc1ccc2ccc3cc(C(=O)Nc4ccc(C)c(F)c4)nc3c2[nH]1	?	8.9µM
COC(=O)c1ccccc1NC(=O)CN(c1ccc(Cl)cc1)S(=O)(=O)c1ccc(OC)cc1	–	–
COc1ccc(N2CCN(C(=O)C3Cc4ccccc4N3C(C)=O)CC2)cc1 (stereo not drawn)	–	–
Cc1ccc2c(c1)N(C(=O)CCC(=O)NCc1ccccc1Cl)CC(C)O2 (stereo not drawn)	–	–
CC1=C(C(=O)c2ccccc2)C(c2cn(-c3ccccc3)nc2-c2ccc(Cl)cc2)NC(=S)N1 (stereo not drawn)	10µM	–
COc1ccc(-c2cc(OC(=O)c3ccc(F)cc3)c3c(C)oc(C)c3c(=O)c2)cc1OC	–	–
O=C(/C(=C(\[O-])c1ccccc1)[n+]1ccc2ccccc2c1)c1ccccc1	?	–
Cc1cc2oc(=O)cc(CSc3nnc(C)n3N)c2cc1C(C)C	–	–
Cc1c(Cl)cccc1NC(=O)CN1C(=O)CSc2ccc(S(=O)(=O)N3CCCC3)cc21	–	–
Cc1ccc(CCNC(=O)c2cn(C)c3ccc(S(=O)(=O)N4CCCCC4)cc3c2=O)cc1	–	–
N#CC1(Cc2ccc([N+](=O)[O-])cc2)c2ccccc2C=CN1C(=O)c1ccccc1 (stereo not drawn)	25.1µM	–
N[C@H](Cc1c[nH]c2ccccc12)P(=O)(O)O	–	–
O=C(COC(=O)CNC(=O)C1CCCCC1)Nc1ccc(Cl)cn1	6.3µM	6.3µM
Oc1ccc(Cl)cc1-c1cc(-c2ccccc2)n[nH]1	–	–
COc1ccccc1-c1cc(Nc2ccn[nH]2)ncn1	–	–
CCc1ccc2occ(CC(=O)Nc3sc4c(c3C(=O)OC)CCC4)c2c1	–	–
COc1ccc(C)cc1S(=O)(=O)NCC(c1ccc(N(C)C)cc1)N1CCc2ccccc21 (stereo not drawn)	?	–
Cc1ccccc1C(=O)Oc1cc(-c2ccc3c(c2)OCO3)cc(=O)c2c(C)oc(C)c12	20µM	–
Cc1cc(Br)c(OCc2ccc(C(=O)N/N=C3\CC(=O)CC(C)(C)C3)cc2)c(Br)c1	10µM	–
Cc1ccc(Cn2c(=O)n(Cc3ccc(Cl)cc3)c(=O)c3cccnc32)cc1	–	–
SMILES	Cruzain noTriton	Cruzain Triton
O=C(CCc1ccccc1)NC(NC(=S)Nc1ccc(Cl)cc1)C(Cl)(Cl)Cl (stereo not drawn)	25µM	–
O=C(Nc1nnc(SCc2ccc(F)cc2)s1)c1ccco1	–	–
CS(=O)(=O)N1CCN(c2ccccc2NC(=O)c2ccc(Cl)cc2)CC1	–	–
COc1ccc(CCCc2nnc(SCC(=O)Nc3ccc(F)cc3)o2)cc1C	–	–
CN1CCc2nc(SCC(=O)Nc3cccc(F)c3)c(C#N)c(-c3cccs3)c2C1	20µM	–
O=C(c1cc(-c2cccnc2)nc2ccccc12)N1CCCc2ccccc21	–	–
Cc1cccc(CSc2nc3sc(C)c(C)c3c(=O)n2Cc2ccco2)c1	?	–
Cc1c(Cl)cccc1NC(=O)Nc1c[nH]c(=O)[nH]c1=O	20µM	–
CCOc1cc(N(CC)CC)ccc1/C=C(/C#N)c1nc2ccccc2[nH]1	32µM	–
CCOC(=O)c1cnc2cc(-c3ccc(Cl)cc3)nn2c1-c1ccccc1	–	–
COCC(=O)NCCc1nc2ccccc2[nH]1	?	–
COc1ccc(/C=N/NS(=O)(=O)c2ccccc2)cc1OC(=O)c1ccc(C)cc1	?	–
CCCC[C@@H]1C[C@H]1C(NC(=O)Cc1ccccc1)c1ccc(-c2ccccc2)cc1 (stereo partly drawn)	–	–
CCOc1ccc(C(=O)N2CCC(c3ccncc3)CC2)cc1	–	–
COc1ccccc1NC(=O)COc1ccc(/C=N/NS(=O)(=O)c2ccc(C)cc2)cc1	–	–
CCOC(=O)C1=C(C)N=c2s/c(=C/c3ccco3)c(=O)n2C1c1cccc(OC)c1 (stereo not drawn)	25µM	–
CCOc1c(Cl)cc(/C=N/NC(N)=S)cc1OC	0.5µM	2.5µM
COc1ccccc1NS(=O)(=O)c1cccc(C(=O)N/N=C/c2cn(-c3ccccc3)nc2-c2ccccc2)c1	13µM	–
O=C(CCCc1ccc(-c2ccccc2F)cc1)Nc1ccc(O)cc1	?	–
O=C1CC(SCc2nc3ccccc3[nH]2)C(=O)N1c1ccc(Cl)cc1 (stereo not drawn)	–	–
NC(=S)N/N=C/c1ccccc1	–	–
COc1cc(NC(=O)CSc2nccc(C)n2)c(C)cc1[N+](=O)[O-]	–	–
O=C(c1cc2c(ccc3ccccc32)oc1=O)N1CCCC1	?	–
CC(C)NC(=O)N1CCCC2(CCN(C(=O)c3cc(C(F)(F)F)cc(C(F)(F)F)c3)CC2)C1	?	–
CCn1c2ccccc2c2cc(NC(=O)CSc3nnc(-c4cccc(F)c4)o3)ccc21	?	–
CCC(CC)C(=O)Nc1nnc(SCc2cc(=O)c3ccccc3[nH]2)s1	?	–

Screening data as filed in PubChem BioAssay.
